From the OligoGym collection

molecular target: MTX3; assay: pooled miR-30 sensor sort-seq; sequence = guide strand; conditions: shRNA
Further: reference of the scale not given here.

**Q.** For TTATCTATCACATTGACTTTCA, which sensor-assay potency score (higher = more potent) is on record?
**A.** -0.0166

**Q.** For TAAAGTAATTGTCACTCTCAAC, which sensor-assay potency score (higher = more potent) is on record?
**A.** -1.48

**Q.** Which sensor-assay potency score (higher = more potent) does the source give for TTGGCGAAGATTGTCATCCATC here?
**A.** -1.1

**Q.** With TATCACATTGACTTTCAAGGGT as the sequence, how does the sensor-assay potency score (higher = more potent) read?
**A.** 0.582

**Q.** With TAGAAGATTTAGGCACTCCTTG as the sequence, how does the sensor-assay potency score (higher = more potent) read?
**A.** -0.542

**Q.** TTTGCCTTCACACACTTGGTGT was tested. Which sensor-assay potency score (higher = more potent) did it give?
**A.** -0.519

**Q.** With TTTTGGTTTAGAGTCTTCCTTA as the sequence, how does the sensor-assay potency score (higher = more potent) read?
**A.** 0.00174

**Q.** How did the sensor-assay potency score (higher = more potent) turn out when ATAATCAGCATTATATTTCTGT was run?
**A.** 0.674

**Q.** For TTGCTGAGAGTTCATAATCAGC, which sensor-assay potency score (higher = more potent) is on record?
**A.** -1.72

**Q.** Which sensor-assay potency score (higher = more potent) does the source give for TAATTGTCACTCTCAACCCAGA here?
**A.** -0.703

**Q.** How did the sensor-assay potency score (higher = more potent) turn out when TTAATATTTATCTATGTGCTAC was run?
**A.** -0.31

molecular target: MUC16; assay: as above; conditions: shRNA

**Q.** For TTGTCTTTGAAACCAGTTCTGG, which sensor-assay potency score (higher = more potent) is on record?
**A.** -0.722

**Q.** With TTGGACTTTCTGAACTAGCGTG as the sequence, how does the sensor-assay potency score (higher = more potent) read?
**A.** -0.377

**Q.** TTGTCTGTGATGTTGAACTTGA was tested. Which sensor-assay potency score (higher = more potent) did it give?
**A.** -0.129

**Q.** For TTGACATAGAGACTGTCCCTGT, which sensor-assay potency score (higher = more potent) is on record?
**A.** -0.193

**Q.** TAGTTGTCGTTGAAACAGCTGA was tested. Which sensor-assay potency score (higher = more potent) did it give?
**A.** -0.38

**Q.** With TTCAGTAGTAGCACTAGTGGGC as the sequence, how does the sensor-assay potency score (higher = more potent) read?
**A.** 0.151

**Q.** How did the sensor-assay potency score (higher = more potent) turn out when TTGACATAGAAACTATTGCTTG was run?
**A.** -0.839

**Q.** With TTTGTCTCTGTTGTTGAGCTGG as the sequence, how does the sensor-assay potency score (higher = more potent) read?
**A.** 0.192

**Q.** How did the sensor-assay potency score (higher = more potent) turn out when TTGACATAGAGACTGTTCCTGT was run?
**A.** -0.0675

**Q.** For TTGACATAGAGACTGTTCCGGT, which sensor-assay potency score (higher = more potent) is on record?
**A.** -0.323

**Q.** For TTGACATAGAGACTGTGCCTGT, which sensor-assay potency score (higher = more potent) is on record?
**A.** -0.153

molecular target: MUC20; assay: as above; conditions: shRNA

**Q.** Which sensor-assay potency score (higher = more potent) does the source give for TTCGCTGAGGTTGTGATCTTGG here?
**A.** 0.418

**Q.** With TTCATCGTGGTCTTCGCTGAGG as the sequence, how does the sensor-assay potency score (higher = more potent) read?
**A.** -0.448

**Q.** Which sensor-assay potency score (higher = more potent) does the source give for TCTGTGGTCGGCCTCGTCCGGG here?
**A.** -1.58

**Q.** Which sensor-assay potency score (higher = more potent) does the source give for TACTGAAACACAGAACATGTGC here?
**A.** 0.46

**Q.** With TAACTTGGTGTCTCAACAGAGA as the sequence, how does the sensor-assay potency score (higher = more potent) read?
**A.** -0.859

**Q.** Which sensor-assay potency score (higher = more potent) does the source give for TTCACCTGCACTCACGTCTGTG here?
**A.** -1

**Q.** TGAAACACAGAACATGTGCCAA was tested. Which sensor-assay potency score (higher = more potent) did it give?
**A.** -0.681

**Q.** With TTAATAACCTCGATGTTTGTGA as the sequence, how does the sensor-assay potency score (higher = more potent) read?
**A.** -0.0395

**Q.** TTGGTGTCTCAACAGAGAGGGC was tested. Which sensor-assay potency score (higher = more potent) did it give?
**A.** -0.842

**Q.** Which sensor-assay potency score (higher = more potent) does the source give for TTTACTGAAACACAGAACATGT here?
**A.** -0.607

**Q.** With TTGTGAGTGTCTTTGCCTCTTC as the sequence, how does the sensor-assay potency score (higher = more potent) read?
**A.** -0.403

molecular target: MUC4; assay: as above; conditions: shRNA

**Q.** TTGAAGGTGTAACTGACACCAT was tested. Which sensor-assay potency score (higher = more potent) did it give?
**A.** 0.0208

**Q.** For TAACTGACACCATCCAAGGTGG, which sensor-assay potency score (higher = more potent) is on record?
**A.** -0.587

**Q.** How did the sensor-assay potency score (higher = more potent) turn out when TTGTGAGTAGAAAACAGGGGTG was run?
**A.** -0.53

**Q.** How did the sensor-assay potency score (higher = more potent) turn out when TTTGTCATCTTTCTAATCCAAG was run?
**A.** -1.23

**Q.** TTCACCATAGAACGTCTCGTAT was tested. Which sensor-assay potency score (higher = more potent) did it give?
**A.** -0.617

**Q.** For TAGATGGAGAAGGACACACAGC, which sensor-assay potency score (higher = more potent) is on record?
**A.** -1.17

**Q.** For TTGAAGAATCCTGACAGCCTTC, which sensor-assay potency score (higher = more potent) is on record?
**A.** -0.37
